# Measured values from ChEMBL document CHEMBL4513216, “Probing the Open Global Health Chemical Diversity Library for Multistage-Active Starting Points for Next-Generation Antimalarials” (ACS Infect Dis, 2020).
# About 8,600 (12%) of roughly 69,000 compounds showed an effect of 50% or more. This excerpt belongs to a sample that is enriched for strong results.
# System: Plasmodium berghei
# Experiment: Screen against P. berghei liver stage (PbLuc), transformed with Luciferase, at 10uM
# Format: functional, HepG2
# Conditions: tested at 10 uM
row,SMILES,INHIBITION [%]
1,CCN1CCCC1CNC(=O)Cc1c(-c2ccc(Cl)cc2)n[nH]c1C (stereo unspecified),14.4
2,CC(=O)N1CCC(c2cnc(-c3c(C)n[nH]c3C)cn2)CC1,49.6
3,CC(C)C(=O)N1CCN(C(=O)N(C)C)CC2(CC(=O)N(C)C2)C1 (stereo unspecified),39.8
4,CCC(=O)CNC(=O)CCn1nc2ccccn2c1=O,69.8
5,Cc1ccccc1N1CCN(C(=O)CCc2nncn2C)C(C)C1 (stereo unspecified),8.38
6,Cc1ccc(SC2CCCC2)c(C(=O)NCCc2n[nH]c(=O)[nH]2)c1,49.9
7,Cc1nn(C)c2nc(-c3ccccn3)nc(NCCCOC(C)C)c12,5.46
8,NC(=O)Nc1cccc(C(=O)N(Cc2ccncc2)C2CC2)c1,71.1
9,Cc1cccc(OC2CCN(C(=O)NCc3cc[nH]n3)CC2)c1C,88.4
10,COC[C@@H]1CCC[C@@]12CN(C(=O)N1CCCC1)CCO2,52.1
11,O=C(CCc1ccccc1)NCC1CCN(Cc2ccsc2)CC1,-11.8
12,COc1nn(C)c2c1CCCN(C(=O)c1ccccc1F)C2,3.25
13,CCCn1c(C)c(CC(=O)NCCNC(C)=O)c2c1CC(C)(C)CC2=O,-4.52
14,Cc1nc(C)n(CC2CCCN2CCC(=O)N2CCCCC2)n1 (stereo unspecified),-8.11
15,CCc1ncncc1C(=O)N1CCN(Cc2ccco2)CC1,50.4
16,O=C1CC2(CCN(Cc3ccncc3)C2)CN1c1cccc(F)c1 (stereo unspecified),-11.6
17,Cc1ccc(C(=O)Nc2ccc(N(C)C)cn2)n1C,-75.9
18,CN(Cc1ccccc1)CC(C)(C)NC(=O)c1ccc(C(N)=O)cn1,52.2
19,CC(C)Oc1ncnc2c1CCN(C(=O)c1cccn1C)CC2,7.39
20,Cc1nc(C)n(CC2CN(CCCOc3ccc(F)cc3)CCO2)n1 (stereo unspecified),25.6
21,CCc1ccc(CCn2cnc(C#N)n2)cc1,37.4
22,CCc1nc(CN2CCCN(C(=O)c3ccco3)CC2)cs1,53.9
23,Cn1cc([C@@H]2CN(S(=O)(=O)c3cccnc3)C[C@H]2N)c2ccncc21,-30.435
24,CC(C)CCC(=O)NCc1ccc(N2CCCCC2)cc1,15.5

row,SMILES,INHIBITION [%]
1,CN(C)CCCNc1ncnc2cccc(F)c12,41.8
2,CC(C)NC(=O)[C@H]1C[C@H]2CN(C(=O)NC(C)C)C[C@@H]1O2,24
3,Fc1cnc(N2CC[C@@H]3OC(COCc4cccnc4)CC[C@@H]32)nc1 (stereo partly specified),37.8
4,COc1cccc(CC2CCCN2CCCC#N)c1 (stereo unspecified),34.1
5,O=C(NCC1(C(=O)O)CCC1)c1nnn(-c2ccc(F)cc2)c1C1CC1,20
6,Nc1cc2c(nn1)CCN(C(=O)CCc1ccc3c(c1)OCO3)C2,32.9
7,O=C(CCc1nc(C2CC2)no1)c1ccccc1,-12.2
8,COc1cc(C2(C(=O)N3CCN(CC(C)(C)O)CC3)CC2)ccc1C,52.3
9,Cc1ccc2c(c1)C1(CCNCC1)CC2NC1CC1 (stereo unspecified),67.5
10,CCC1CNCc2cc3c(C)ccc(C)c3nc2O1 (stereo unspecified),21.7
11,Cc1nnc(N2CCOC(Cn3cccn3)C2)c(C#N)c1C (stereo unspecified),17.8
12,Cc1ccc2oc(SCC(=O)NC(C)(C)C)nc2n1,49.1
13,O=C(c1cccs1)N1CCN(CC2CC2)c2ncccc2C1,-22.5
14,Cc1ccc(CC(=O)N2CCCC(c3nccs3)C2)cn1 (stereo unspecified),3.4
15,c1cncc(OCc2noc3c2CN(Cc2ccco2)CC3)c1,38.5
16,CC(C)C1COC2(CCN(Cc3ccco3)CC2)C1 (stereo unspecified),-2.35
17,Cc1cc(C)n(C2CN(CC(O)c3ccc(C(F)(F)F)cc3)C2)n1 (stereo unspecified),-24.2
18,O=C(c1ccccn1)N1CCn2cnc(COCC3CC3)c2C1,19.7
19,N#Cc1cccnc1N1CCCC(CO)(Cc2ccc(F)cc2)C1 (stereo unspecified),85.5
20,Cn1nc(CN2CCCCC2)c2c1CN(C(=O)c1cccc(Cl)c1)C2,-41.8
21,Cn1cc(CN2CCC3(C2)CN(Cc2ccsc2)C3)cn1,-3.19
22,O=C(NCCc1cnccn1)c1ccc(S(=O)(=O)NC2CCC2)cc1,40.3
23,CN(C)S(=O)(=O)CCNc1ncc2c(n1)CCN2c1ccccc1,-26.9
24,Cc1ccnn1CC(=O)N(C)Cc1ccc(-n2cccn2)cc1,21.8

row,SMILES,INHIBITION [%]
1,Cc1cc(C)nc(CN(C)c2nc(C3CCCC3)nc3c2cnn3C)c1,0.87
2,CN(C)c1ccccc1CN1CCCC(N2CCCC2=O)C1 (stereo unspecified),51.7
3,Cc1[nH]c2ccc(CNc3cc(C(=O)NC(C)C)ccn3)cc2c1C,55.4
4,Cc1nc(C)n(C2CCCN(C(=O)c3ccc4nccn4c3)C2)n1 (stereo unspecified),20.8
5,CCc1cccc(N2CCC(NC(=O)c3ccc(=O)[nH]n3)CC2)c1,21.9
6,CNC(=O)[C@@H](c1ccccc1F)N1CCC[C@H]1C(=O)NC1CCCC1,-49.3
7,Cc1cc(C)nc(N2CCN(C(=O)c3ccc(C4CCCO4)s3)CC2)n1 (stereo unspecified),36.8
8,Cn1cc(CN2CCC(F)(F)C3(CCN(c4ncc(F)cn4)C3)C2)cn1 (stereo unspecified),12.5
9,c1cnc(N2CCCC3(CCN(Cc4cccs4)C3)C2)nc1 (stereo unspecified),-20.8
10,Cc1nc(C)c(C(=O)Nc2cnn(CC(=O)NC3CCCC3)c2)s1,54.5
11,O=c1cc(N2CCCCC2)cnn1CCCn1cccn1,-54
12,COCCCn1cnnc1CNc1cc(C)nc2ccnn12,27.9
13,CCn1cc(S(=O)(=O)N2CCC(C3CCCCN(C)C3=O)CC2)c(C)n1 (stereo unspecified),37.1
14,Cc1ccc(NC(=O)c2cccc(OCc3nnnn3C)c2)nc1,-1.57
15,Cc1noc(C)c1CN1C[C@@H]2COC[C@H](C(=O)N3CCCCO3)[C@@H]2C1,50.6
16,COC1CCN(c2ccc(F)cc2CN(C)S(C)(=O)=O)CC1,4.52
17,Cc1cc(C(=O)N2CCC3(CCC(=O)N(CC(N)=O)C3)CC2)ccc1O,-64.3
18,CCC(C)(CC(=O)OC)NCc1nc(C)no1 (stereo unspecified),-50.8
19,Cc1noc(NC(=O)c2ccc(F)cc2)n1,25.1
20,Cc1noc(C)c1CN(Cc1cccnc1)C1CN2CCC1CC2 (stereo unspecified),10.3
21,O=C(O)C1(Cc2cccc(-c3ccc(F)cc3)c2)CCOCC1,-22.6
22,O=C(CN(C1=NCCCCC1)c1ccc(Cl)cc1)c1ccccc1,59.8
23,CC(C)Cc1cc(C(=O)NCCc2nnc(N)s2)n(C)n1,-24.7
